{
  "source": "PubChem BioAssay (NCI)",
  "note": "The panel holds about 83,000 compounds, 20% with a hit somewhere; the sample as a whole holds those more often.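 Percent growth is the endpoint: 0 to 100 indicates growth inhibition (40 means 60% inhibition), 0 means no net growth, and negative values indicate cell death.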 Values without a mark were called inactive. Activity calls are given as the source filed them.",
  "data": [
    {"system": "OVCAR-8 ovarian", "test": "NCI-60 one-dose screen, 48 h (100 = growth as untreated, 0 = no growth, -100 = all killed)", "settings": "10 µM unless noted", "experimental": "Growth inhibition of the OVCAR-8 human tumor cell line is measured as a screen for anti-cancer activity. Cells are grown in 96 well plates and exposed to the test compound for 48 hours. Compounds are tested at a single concentration, which is 10^-5 M for most compounds. The reported endpoint is percent growth (GI% or GIPRCNT), where numbers from 0 - 100% represent growth inhibition, and numbers from -100% - 0 represent cell death. For example, a value of 40 represents 60% growth inhibition. A value of 0 means no net growth occurred over the course of the experiment. A value of -40 indicates 40% of cells at the beginning of the experiment died by the end of the experiment. A value of -100 means all cells are dead at the end of the experiment.\nNCI-60 Human Tumor Cell Lines Screen was performed using the standard one-dose NCI protocol, which is described in more detail at https://dtp.cancer.gov/discovery_development/nci-60/default.htm.\nCompounds with GIPRCNT values below 10 were considered active. Activity score was based on GIPRCNT using the following formula: […]\nScore is 0 for GIPRCNT values of 100 or above, 50 for GIPRCNT values of 0, and 100 for GIPRCNT values of -100.", "values": [
      {"compound": "CC1CCNC(C)C1", "note": "(stereo not given)", "growth": "107%"},
      {"compound": "C#CC(F)(F)[C@]1(O)CC[C@H]2[C@@H]3CCC4=CC(=O)CCC4=C3[C@@H](c3ccc(C4CC4)cc3)C[C@@]21C", "growth": "24.8%"},
      {"compound": "COc1ccc2cc(-c3nn(-c4ccc(C(=O)O)cc4)cc3CO)ccc2c1", "growth": "101%"},
      {"compound": "COc1ccc(C2CC(c3ccc4ccccc4c3)=NN2/C=C2\\SC(=S)N(NC(=O)Cc3ccccc3Nc3c(Cl)cccc3Cl)C2=O)cc1", "note": "(stereo not given)", "growth": "34.6%"},
      {"compound": "COc1ccc(C(=O)COc2ccc(/C=C3\\Oc4ccc(OC)cc4C3=O)cc2)cc1", "growth": "88%"},
      {"compound": "O=C(COc1ccc(/C=C2\\CSc3ccccc3C2=O)cc1)Nc1nccs1", "growth": "79.4%"},
      {"compound": "CC(=O)Oc1ccc(Cl)cc1CN(C(C)=O)C1CCCCC1", "growth": "97.1%"},
      {"compound": "COc1cccc(C2=NN3C(C2)c2cc(Br)cc(OC)c2OC32CCN(Cc3ccccc3)CC2)c1", "note": "(stereo not given)", "growth": "104%"},
      {"compound": "OCCN1CCN(c2nc(Nc3ccc(-c4nc5ccccc5[nH]4)cc3)c3cn[nH]c3n2)CC1", "growth": "-91% (active)"},
      {"compound": "FC(F)(F)c1nc2c(NCc3ccc(-c4ccccc4)cc3)cccc2[nH]1", "growth": "77.2%"},
      {"compound": "COc1ccc(/C=C\\c2cc(OC)c(OC)c(OC)c2)cc1OCC(=O)Nc1ccc2nc(C)sc2c1", "growth": "9.11% (active)"},
      {"compound": "Cc1[nH]c(-c2cc(N)ccc2Cl)c2c1C(=O)CCCC2", "growth": "22.2%"},
      {"compound": "CCN1CCN(c2nc(NCCCNc3ccnc4cc(Cl)ccc34)c3ccccc3n2)CC1", "growth": "16.6%"},
      {"compound": "CC(=O)c1cc2c(N)c(C(=O)Nc3ccccc3)sc2nc1C", "growth": "93.9%"},
      {"compound": "O=C(NCCN1CCOCC1)Nc1ccc(-c2cc3c(Nc4ccc(Oc5cccc(C(F)(F)F)c5)c(Cl)c4)ncnc3s2)cc1", "growth": "41.1%"},
      {"compound": "COC(=O)c1ccc2oc(NC(=O)c3ccc(Nc4ccc([N+](=O)[O-])cc4C)c([N+](=O)[O-])c3)nc2c1", "growth": "104%"},
      {"compound": "COc1cc(C)c(C2C(C#N)=C(N)Oc3n[nH]c(-c4cccs4)c32)cc1C(C)C", "note": "(stereo not given)", "growth": "89.1%"},
      {"compound": "O=C(CCl)Oc1ccc(-c2ccccc2)c(Br)c1", "growth": "103%"},
      {"compound": "CCN(CC)c1ccc2c(c1)Oc1nc(N)c(C#N)c(N)c1C2Sc1ccc(SC)cc1", "note": "(stereo not given)", "growth": "-7.42% (active)"},
      {"compound": "Cc1c(/C=C/[N+](=O)[O-])ccc2c1[nH]c1ccccc12", "growth": "94.1%"},
      {"compound": "N#Cc1c(-c2ccc(Cl)cc2)nc(N=Nc2c(O)[nH]c3ccc(Cl)cc23)nc1N1CCOCC1", "growth": "100%"},
      {"compound": "Cc1cc(N2CCSCC2)nc(NC2CCCC(Nc3ccnc4cc(Cl)ccc34)C2)n1", "note": "(stereo not given)", "growth": "-20.9% (active)"},
      {"compound": "C=C1C(=O)O[C@H]2[C@H]1CC/C(C=Nc1ccc(C(F)(F)F)cc1N)=C\\CC[C@@]1(C)O[C@@H]21", "growth": "3.29% (active)"},
      {"compound": "C=C1C(=O)O[C@H]2[C@H]1CC/C(COC(=O)NCc1ccc(OC)c(OC)c1)=C\\CC[C@@]1(C)O[C@@H]21", "growth": "47.9%"},
      {"compound": "COc1ccc(-c2nc3ccc(-c4nc5ccc(N6CCN(c7ccccc7)CC6)cc5[nH]4)cc3[nH]2)cc1OC", "growth": "-4.55% (active)"},
      {"compound": "COc1cc(-c2nn(C)nc2-c2cc3ccccc3s2)cc(OC)c1OC", "growth": "28%"},
      {"compound": "O=C(/C=C/c1cccc(Cl)c1)c1ccc(O)c(CN2CCN(c3cc4c(cc3F)c(=O)c(C(=O)O)cn4C3CC3)CC2)c1", "growth": "20.6%"},
      {"compound": "NNCCc1ccc(NC(=O)CCCc2ccc(/C=C/C(=O)NO)cc2)cc1", "growth": "8.02% (active)"},
      {"compound": "CCC(=O)c1ccc(Cl)s1", "growth": "101%"},
      {"compound": "CCN(CC)c1ccc(/C=N\\NC(=O)/C=C/C=C/c2ccc3c(c2)OCO3)c(O)c1", "growth": "32.9%"},
      {"compound": "Nc1ccn(-c2ccc(Br)cc2)c(=O)n1", "growth": "117%"},
      {"compound": "COc1cc(/C=C/c2cc(/C=C/c3ccc(O)c(OC)c3)n(-c3c(C)cccc3C)c(=O)n2)ccc1O", "growth": "0.393% (active)"},
      {"compound": "O=C1NC(=O)C(c2ccc(Cl)cc2Cl)N1", "note": "(stereo not given)", "growth": "112%"},
      {"compound": "COc1cc(-c2nc3ccccc3[nH]2)ccc1OCC(=O)N=Nc1c(O)[nH]c2ccc(Cl)cc12", "growth": "-70.4% (active)"},
      {"compound": "O=C1c2cc3c(cc2-c2c1c1ccc(F)cc1c(=O)n2C[C@H](O)[C@H](O)[C@H](O)CO)OCO3", "growth": "-3.45% (active)"},
      {"compound": "Cn1ncc2c(=O)nc3c(-c4ccccc4)n[nH]n3c21", "growth": "99.8%"},
      {"compound": "Cc1cc(Nc2ccc(C)c(Cl)c2)n2nc(C(F)(F)F)nc2n1", "growth": "30.8%"},
      {"compound": "COc1ccc(CN2c3ccccc3Oc3ccccc32)cc1O", "growth": "35.6%"},
      {"compound": "CCCCN(CCCC)CCCn1c(-c2ccccc2)ccc1-c1ccccc1", "growth": "82.4%"},
      {"compound": "O=C(N/N=C/c1c[nH]c2ccccc12)c1cc(-c2ccccc2)on1", "growth": "102%"}
    ]}
  ]
}
